Calb biofilm kill – kills Candida albicans biofilms. C. albicans biofilm + clotrimazole, Alamar Blue. inhibition, % at 6 µM. actives 0.14% (n = 85,000);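 active = inhibition above 20%; inactive = inhibition below 20%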;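 also: preformed 24 hr biofilms exposed to compound for 48 hr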
ERa coact inh – blocks coactivator binding to human estrogen receptor alpha. TR-FRET ER-alpha LBD / SRC-1 peptide, estradiol-bound. inhibition, % at 25.6 µM. actives 1.7% (n = 86,000). AID 629; in the data active = inhibition above about 50%
ERa coact pot – enhances coactivator binding to human estrogen receptor alpha; coactivator binding (% of control), % at 25.6 µM; TR-FRET ERalpha-LBD/SRC-Cy5 coactivator binding, 2 h; 100 = basal binding, no effect; P03372; actives 1.3% (n = 86,000); in the data active = activity above about 200%;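 also: binding measured in presence of low estradiol as agonist stimulus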
ERb SRC1 inh – blocks coactivator binding to human estrogen receptor beta | Q92731 | TR-FRET ER-beta LBD / SRC1-Cy5 peptide binding; receptor agonist-loaded with 1 µM estradiol | inhibition, % at 25.6 µM | actives 1.3% (n = 86,000) | AID 633;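 active = compounds whose percent inhibition of the receptor-coactivator binding signal exceeds about 50% in the single-dose screen, limit read from the data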
Target sequence (Q92731 whole entry, looked up, the tested form may be a part): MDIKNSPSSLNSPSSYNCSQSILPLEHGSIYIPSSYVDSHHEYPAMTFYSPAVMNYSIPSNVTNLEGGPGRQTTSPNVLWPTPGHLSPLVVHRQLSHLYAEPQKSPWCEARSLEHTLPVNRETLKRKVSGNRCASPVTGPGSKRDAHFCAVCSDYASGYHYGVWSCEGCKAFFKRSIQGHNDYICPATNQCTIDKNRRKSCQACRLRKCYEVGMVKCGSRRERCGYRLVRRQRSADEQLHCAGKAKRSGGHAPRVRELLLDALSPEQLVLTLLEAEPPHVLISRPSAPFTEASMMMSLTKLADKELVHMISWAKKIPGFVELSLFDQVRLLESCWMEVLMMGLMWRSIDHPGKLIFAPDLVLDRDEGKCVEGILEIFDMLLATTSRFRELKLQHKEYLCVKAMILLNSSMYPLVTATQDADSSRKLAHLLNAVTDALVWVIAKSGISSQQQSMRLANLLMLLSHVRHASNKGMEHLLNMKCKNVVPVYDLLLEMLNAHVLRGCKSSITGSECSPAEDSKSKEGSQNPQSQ
E-sel TNF inh – TNF alpha driven E-selectin expression inhibition; HUVEC TNFa-induced E-selectin immunofluorescence, high content; inhibition, % at 2 µM; actives 0.71% (n = 120,000);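 active = inhibition above the batch mean plus 3 SD, and confirmed as a hit on visual image review, cut at about 43% in these data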
cytoskel mod – cytoskeleton assembly modification | HUVEC TNFa F-actin phalloidin imaging, high content | inhibition, % at 2 µM | actives 0.18% (n = 91,000);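 active = inhibition above the batch mean plus 3 SD and confirmed as a hit by visual image inspection, cut at about 30% in these data, passing the limit was not always enough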
Of the large screens only hits and unclear results are named; the others gave an inactive call; [ ] = another dose, or the depositor's remark. Rows were chosen to be rich in hits. Some 2.9% of all compounds tested hit in one or more screens of this group.

O=C(CSc1n[nH]c(-c2ccccc2)n1)c1ccc(O)c(O)c1	ERa coact inh 67[fluorescence artefact?], ERb SRC1 inh 77[fluorescence artefact?] (no result: cytoskel mod)
Cc1nn(-c2ccccc2)c2sc(C(=O)OC3CCOC3=O)cc12 (stereo not given)	none
CCN(CCO)c1nc(SC)nc2c1sc1nc(-c3ccco3)c3c(c12)CCC3	none (no result: Calb biofilm kill, ERa coact inh, ERa coact pot, ERb SRC1 inh)
O=c1cc(/C=C/c2ccccc2)oc2ccccc12	none (no result: Calb biofilm kill, ERa coact inh, ERa coact pot, ERb SRC1 inh)
O=C(c1ccc(COCC(F)(F)F)o1)N1CCCCCC1	E-sel TNF inh 73.6
CCOC(=O)c1cnc(SCC(=O)Nc2nc(C)c(C)s2)nc1N	none (no result: E-sel TNF inh)
O=C(COC(=O)C12CC3CC(CC(C3)C1)C2)Nc1ccccc1F	none (no result: Calb biofilm kill, ERa coact inh, ERa coact pot, ERb SRC1 inh, cytoskel mod)
CNc1cccc2c1C(=O)c1ccccc1C2=O	none (no result: Calb biofilm kill, ERa coact inh, ERa coact pot, ERb SRC1 inh, cytoskel mod)
COc1ccc(OC)c(N2Cc3cc(C)c(C)cc3C2)c1	none
Cc1cc(C)cc(NC(=O)c2c(C)nc3ccccn23)c1	none (no result: Calb biofilm kill, ERa coact inh, ERa coact pot, ERb SRC1 inh, cytoskel mod)
COc1ccc(S(=O)(=O)NCc2cn3c(C)csc3n2)cc1F	Calb biofilm kill 21 (no result: E-sel TNF inh)
CCCCNC(=O)NNC(=O)c1ccoc1C	none (no result: Calb biofilm kill, ERa coact inh, ERa coact pot, ERb SRC1 inh)
CCCCNC(=O)Nc1ccon1	ERb SRC1 inh 99.0[fluorescence artefact?]
Cc1ccc2nc(-c3ccc(NC(=O)c4ccco4)cc3)[nH]c2c1	ERa coact inh 59[fluorescence artefact?]
CCCCn1c(NC(=O)c2ccccc2Cl)c(C#N)c2nc3ccccc3nc21	none (no result: E-sel TNF inh)
COCCn1c(SCC(=O)Nc2sccc2C(N)=O)nnc1-c1ccncc1	none (no result: Calb biofilm kill, ERa coact inh, ERa coact pot, ERb SRC1 inh, cytoskel mod)
O=C(CSc1nnc2scc(-c3ccc(Cl)cc3)n12)NCc1ccc2c(c1)OCO2	ERa coact pot 212.6
CCOC(=O)C1=C(C)S/C(=C\N(C)C)C1=O	ERa coact inh 54, ERb SRC1 inh 73[fluorescence artefact?]
FC(F)(F)c1ccc(C2Nc3cccc4cccc(c34)N2)cc1	none (no result: Calb biofilm kill, ERa coact inh, ERa coact pot, ERb SRC1 inh, cytoskel mod)
Cc1cc(NC(=O)COC(=O)CCNS(=O)(=O)c2c(Cl)cccc2Cl)no1	none (no result: Calb biofilm kill, ERa coact inh, ERa coact pot, ERb SRC1 inh, cytoskel mod)
Cc1nnc(SCC(=O)Nc2ccc(Cl)cn2)s1	none (no result: Calb biofilm kill, ERa coact inh, ERa coact pot, ERb SRC1 inh, cytoskel mod)
Cc1ccc(NS(=O)(=O)c2cc(C(=O)NCCSC3CCCCC3)ccc2C)cc1	cytoskel mod 48 (no result: Calb biofilm kill, ERa coact inh, ERa coact pot, ERb SRC1 inh)
O=C(CSc1ncnc2c1oc1ccccc12)c1cccs1	ERa coact pot 282.9[fluorescence artefact?]
CCOC(=O)N1CCN(C(=O)c2cc3cc(Br)ccc3oc2=O)CC1	none
O=C1C=C(c2ccccc2)C(O)(c2ccccc2)C1 (stereo not given)	E-sel TNF inh 61
Cc1ccc2c(c1)C(c1ccccc1)N(C(=O)C(C)C)CC(=O)N2 (stereo not given)	none (no result: E-sel TNF inh, cytoskel mod)
CSCCC(NC(=O)c1cc([N+](=O)[O-])ccc1Cl)C(=O)O (stereo not given)	none (no result: Calb biofilm kill, ERa coact inh, ERa coact pot, ERb SRC1 inh, cytoskel mod)
COc1ccc(N(CC(=O)Nc2ccc3c(c2)OCCO3)S(=O)(=O)c2c(C)noc2C)cc1	ERb SRC1 inh 98.6[fluorescence artefact?] (no result: E-sel TNF inh)
O=C(Nc1ccc2c(c1)oc1ccccc12)c1ccc2c(c1)OCO2	none
O=C(CSc1ccccn1)N/N=C/c1ccccc1[N+](=O)[O-]	E-sel TNF inh 62.3 (no result: Calb biofilm kill, ERa coact inh, ERa coact pot, ERb SRC1 inh, cytoskel mod)
Cc1ccc2c(c1)C(c1ccc(F)cc1)N(C(=O)c1cc3ccccc3oc1=O)CC(=O)N2 (stereo not given)	E-sel TNF inh 95 (no result: Calb biofilm kill, ERa coact inh, ERa coact pot, ERb SRC1 inh, cytoskel mod)
Cc1ccc2[nH]c3c(N4CCc5ccccc5C4)ncnc3c2c1	none (no result: E-sel TNF inh)
CC1=C(C#N)C(Nc2ccc(Cl)cn2)(C(F)(F)F)C(=O)N1 (stereo not given)	none
CCC(=O)Nc1c(C#N)c2nc3ccccc3nc2n1-c1ccccc1C	none (no result: E-sel TNF inh, cytoskel mod)
Cc1cc2cc(CNC(=O)Nc3cccc(Cl)c3)ccc2n1C	ERa coact pot 215[fluorescence artefact?]
C=C(C)C(=O)Nc1ccc(OC(F)(F)C(F)F)c(NC(=O)C(=C)C)c1	ERa coact pot 210
NC(CC(=O)O)c1ccc(Br)cc1 (stereo not given)	none (no result: Calb biofilm kill, ERa coact inh, ERa coact pot, ERb SRC1 inh, cytoskel mod)
Cc1ccc(-n2c(SCn3nnc4ccccc4c3=O)nnc2-c2cccnc2)c(C)c1	ERa coact inh 86.9[fluorescence artefact?] (no result: cytoskel mod)
Cn1c(=O)c2c(nc(SCC(=O)NCc3ccc4c(c3)OCO4)n2Cc2ccc(Cl)cc2)n(C)c1=O	ERa coact inh 85.5[fluorescence artefact?], ERb SRC1 inh 53.7[fluorescence artefact?]
Cc1cc2cc(CNC(=O)c3ccc(Br)o3)ccc2n1C	ERa coact inh 74[fluorescence artefact?] (no result: E-sel TNF inh, cytoskel mod)
Cc1csc2nc(CCNS(=O)(=O)c3ccc4c(c3)OCCO4)cn12	ERa coact inh 54 (no result: E-sel TNF inh)
Cc1ccc(CNC(=O)C2CCCN(c3nc4ccccc4o3)C2)cc1 (stereo not given)	none (no result: cytoskel mod)
CCOCCCNC(=O)CSc1nc2nc(C)c(Cc3ccccc3)c(C)n2n1	none (no result: Calb biofilm kill, ERa coact inh, ERa coact pot, ERb SRC1 inh, cytoskel mod)
CC(C)(C)NC(=O)c1ccc(COCC(F)(F)F)o1	none
Cc1cc2cc(CNC(=O)c3ccc(S(=O)(=O)N(C)C)cc3)ccc2n1C	none (no result: E-sel TNF inh)
CC1CCN(c2ccc(C(=O)NCc3ccco3)cc2[N+](=O)[O-])CC1	none (no result: Calb biofilm kill, ERa coact inh, ERa coact pot, ERb SRC1 inh, cytoskel mod)

High-throughput results from PubChem BioAssay.
